Results on 9 molecules are retold here after PubChem BioAssay (NCI).

About 83,000 compounds went through this panel and 20% of them were active in at least one assay; those are over-represented in the sample as a whole.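 Interpretation: 100, growth as untreated; towards 0, rising growth inhibition; 0, no net growth; 0 to -100, cell death. Compounds scoring below 10 were considered active.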 Unmarked numbers belong to inactive results. Calls of active or inactive are those of the source.

Some test systems named below: SK-MEL-2 melanoma; EKVX NSCLC; SN12C renal; UO-31 renal; TK-10 renal; ACHN renal; CAKI-1 renal; A498 renal; CCRF-CEM leukemia; MOLT-4 leukemia; SR leukemia; OVCAR-8 ovarian; OVCAR-5 ovarian; OVCAR-4 ovarian; SK-OV-3 ovarian; OVCAR-3 ovarian; HS 578T breast; NCI/ADR-RES ovarian; IGROV1 ovarian.
What all share (assay): NCI-60 one-dose screen, 48 h (100 = growth as untreated, 0 = no growth, -100 = all killed)
Common to all, as to settings: 10 µM unless noted

Regarding `N#CC1=C(N)Oc2c(sc3c(Br)cccc23)C1c1ccc(Br)cc1` (stereo unspecified), the growth with SK-MEL-2 melanoma was 8.78% (active); in the experiment with EKVX NSCLC, 45.6%; in the experiment on SN12C renal it was 25.8%; in the experiment on UO-31 renal, 36.3%; with TK-10 renal it was 54.6%; in the experiment on ACHN renal, 56%. Besides, the growth in the experiment with CAKI-1 renal is 32.8%; in the experiment with A498 renal it was 23.9%; with CCRF-CEM leukemia, 10.1%; with MOLT-4 leukemia, 7.14% (active); in the experiment on SR leukemia, 4.23% (active); with OVCAR-8 ovarian, 36.1%. In addition, the growth in the experiment on OVCAR-5 ovarian was 56.3%; with OVCAR-4 ovarian, 48.9%; with SK-OV-3 ovarian it was 36%; in the experiment on OVCAR-3 ovarian it was -8.57% (active); in the experiment with HS 578T breast it was 14.1%; with NCI/ADR-RES ovarian it was 2.32% (active).

Consider `O=C1/C(=C/c2ccc(F)cc2)Sc2c(Br)cccc21`, for which the growth in the experiment on SK-MEL-2 melanoma was 63.5%; in the experiment with EKVX NSCLC it was 87.9%; in the experiment on SN12C renal, 62.7%; in the experiment with UO-31 renal, 42%; in the experiment with TK-10 renal, 111%; with ACHN renal it was 76.5%. Besides, the growth in the experiment with CAKI-1 renal was 81.5%; with A498 renal, 92.9%; with CCRF-CEM leukemia, 86.2%; with MOLT-4 leukemia, 81.5%; with SR leukemia it was 50.5%; in the experiment with OVCAR-8 ovarian, 64.9%. Also, the growth in the experiment on OVCAR-5 ovarian is 101%; in the experiment with OVCAR-4 ovarian, 82.3%; in the experiment with SK-OV-3 ovarian it was 84.1%; with OVCAR-3 ovarian it was 86.3%; in the experiment on HS 578T breast, 80.3%; with NCI/ADR-RES ovarian it was 71.9%.

For `COc1cccc(/C=C2\C=C(c3ccccc3)N(Cc3ccccc3)C2=O)c1`, the growth in the experiment with SK-MEL-2 melanoma is 72.6%; with EKVX NSCLC it was 39.3%; in the experiment on SN12C renal, 43.6%; in the experiment with UO-31 renal, 41.2%; with TK-10 renal it was 88.5%; with ACHN renal, 48%. Moreover, the growth in the experiment on CAKI-1 renal is 55.1%; in the experiment on A498 renal, 16%; in the experiment on CCRF-CEM leukemia, 62.2%; in the experiment on MOLT-4 leukemia, 59.1%; in the experiment with SR leukemia, 10.9%; in the experiment with OVCAR-8 ovarian it was 68%. For the same molecule, the growth is 92.8% in the experiment on OVCAR-5 ovarian; 71.9% in the experiment on OVCAR-4 ovarian; 42% in the experiment on SK-OV-3 ovarian; 59.3% with OVCAR-3 ovarian; 42% in the experiment with HS 578T breast; 51.3% with NCI/ADR-RES ovarian.

As for `COc1ccc2sc3c(NCCO)nc4ccccc4c3c(=O)c2c1`, the growth with SK-MEL-2 melanoma is 107%; in the experiment with EKVX NSCLC it was 70.3%; with SN12C renal it was 96.6%; with UO-31 renal, 79.4%; with TK-10 renal, 103%; in the experiment with ACHN renal, 98.1%. In addition, the growth was 90.5% with CAKI-1 renal; 48.7% in the experiment on A498 renal; 75.3% in the experiment with CCRF-CEM leukemia; 89.3% in the experiment with MOLT-4 leukemia; 83.9% in the experiment on SR leukemia; 92.1% with OVCAR-8 ovarian. Further, the growth is 102% in the experiment with OVCAR-5 ovarian; 114% with OVCAR-4 ovarian; 110% with SK-OV-3 ovarian; 122% in the experiment with OVCAR-3 ovarian; 95.4% in the experiment on HS 578T breast; 99.6% in the experiment with NCI/ADR-RES ovarian.

Regarding `Cc1ccc2sc3c(NCCN)nc4ccccc4c3c(=O)c2c1`, the growth with SK-MEL-2 melanoma was 105%; in the experiment with EKVX NSCLC, 88%; in the experiment on SN12C renal it was 69.3%; in the experiment with UO-31 renal it was 50.6%; in the experiment with TK-10 renal, 96.2%; in the experiment with ACHN renal it was 66.4%. The growth was 42.7% in the experiment with CAKI-1 renal; 61.6% with A498 renal; 32.8% with CCRF-CEM leukemia; 49% in the experiment with MOLT-4 leukemia; -13.4% (active) in the experiment with SR leukemia; 80.1% in the experiment with OVCAR-8 ovarian. Also, the growth in the experiment with OVCAR-5 ovarian is 97%; in the experiment on OVCAR-4 ovarian, 67%; in the experiment on SK-OV-3 ovarian it was 88.4%; with OVCAR-3 ovarian, 63%; in the experiment with HS 578T breast it was 85%; with NCI/ADR-RES ovarian, 80.5%.

As for `CCCCCCn1c(-c2ccc(C(=O)O/N=C(\N)c3ccc4c(c3)OCO4)cc2)nc(-c2ccccc2)c1-c1ccccc1`, the growth was 70.9% with SK-MEL-2 melanoma; -33.5% (active) in the experiment on EKVX NSCLC; -7.53% (active) with SN12C renal; -89.2% (active) with UO-31 renal; -9.77% (active) with TK-10 renal; -88.2% (active) with ACHN renal. Further, the growth in the experiment on CAKI-1 renal is -21.3% (active); in the experiment on A498 renal, 37.2%; with CCRF-CEM leukemia, -34.4% (active); in the experiment on MOLT-4 leukemia it was 0.83% (active); in the experiment on SR leukemia, -26.3% (active); with OVCAR-8 ovarian it was 17.7%. Also, the growth in the experiment on OVCAR-5 ovarian was 43.2%; in the experiment on OVCAR-4 ovarian it was 39.6%; in the experiment with SK-OV-3 ovarian it was 98.7%; in the experiment on IGROV1 ovarian, -68.5% (active); in the experiment with HS 578T breast, 4.78% (active); with NCI/ADR-RES ovarian it was -52.8% (active).

In the case of `Cc1nc2ccccc2n1-c1ncnc2c1CC(C)c1ccccc1N2C` (stereo unspecified), the growth in the experiment on SK-MEL-2 melanoma is 78.3%; in the experiment with EKVX NSCLC it was 92.7%; with SN12C renal it was 87.8%; in the experiment on UO-31 renal, 71.3%; in the experiment on TK-10 renal, 97.4%; in the experiment on ACHN renal it was 93.2%. Further, the growth in the experiment with CAKI-1 renal is 79.9%; in the experiment with A498 renal, 70.4%; with CCRF-CEM leukemia, 76.3%; in the experiment with MOLT-4 leukemia, 60.3%; with SR leukemia, 19.7%; in the experiment on OVCAR-8 ovarian it was 85%. Besides, the growth in the experiment with OVCAR-5 ovarian is 101%; with OVCAR-4 ovarian, 92.4%; in the experiment on SK-OV-3 ovarian, 85.9%; in the experiment on HS 578T breast, 82.5%; in the experiment on NCI/ADR-RES ovarian, 67.8%.

Consider `COc1ccc(-c2nc(NCCO)[nH]c(=O)c2C#N)cc1`, for which the growth in the experiment with SK-MEL-2 melanoma is 98.6%; in the experiment on EKVX NSCLC, 110%; in the experiment with SN12C renal, 95.9%; with UO-31 renal, 90.5%; in the experiment with TK-10 renal, 99.7%; with ACHN renal, 96.5%. Also, the growth with CAKI-1 renal is 101%; in the experiment with A498 renal, 113%; in the experiment on CCRF-CEM leukemia, 102%; in the experiment on MOLT-4 leukemia it was 98.8%; with SR leukemia, 94.3%; in the experiment with OVCAR-8 ovarian, 107%. Also, the growth in the experiment on OVCAR-5 ovarian was 92.8%; in the experiment with OVCAR-4 ovarian, 107%; in the experiment with SK-OV-3 ovarian it was 97.7%; in the experiment with OVCAR-3 ovarian, 111%; with HS 578T breast, 106%; in the experiment with NCI/ADR-RES ovarian, 98.1%.

In the case of `O=C1c2cccc3cccc(c23)C(=O)N1N1C(=O)c2cccc3c(NC4CCCCC4)ccc(c23)C1=O`, the growth is 105% in the experiment on SK-MEL-2 melanoma; 89.3% in the experiment on EKVX NSCLC; 91.7% with SN12C renal; 66.3% with UO-31 renal; 126% in the experiment on TK-10 renal; 92.2% in the experiment on ACHN renal. Besides, the growth in the experiment on CAKI-1 renal was 79.9%; in the experiment on A498 renal it was 95.5%; in the experiment with CCRF-CEM leukemia it was 89.1%; with MOLT-4 leukemia it was 89.6%; in the experiment with SR leukemia, 90.2%; with OVCAR-8 ovarian, 96.2%. For the same molecule, the growth is 90.6% in the experiment with OVCAR-5 ovarian; 96.8% with OVCAR-4 ovarian; 92.1% with SK-OV-3 ovarian; 102% in the experiment on IGROV1 ovarian; 103% with HS 578T breast; 95.4% with NCI/ADR-RES ovarian.
